Test [1] addresses Rap guanine nucleotide exchange factor 3 (Homo sapiens) (UniProt O95398). Description: Confirmatory qHTS for antagonist of cAMP-regulated guanine nucleotide exchange factor 3 (EPAC1) (AID 1645880). Further: nearly all actives have a fitted effect of over 55% in size. Further: potency means the concentration at half of the fitted maximal effect. The gist of the method: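 Released BODIPY-GDP fluoresces less than Rap1-bound BODIPY-GDP; the signal is followed at 480/540 nm at 5-min intervals over 30 min, after 5 min at room temperature. Reactions contain 100 nM EPAC1, 250 nM RAP1B-BODIPY-GDP and 50 uM GDP; results are normalized to ATA and DMSO.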

Test [2] has the same target. Description: Confirmatory qHTS for agonist of cAMP-regulated guanine nucleotide exchange factor 3 (EPAC1) (AID 1645881). Further: nearly all actives have a fitted effect of over 75% in size. Further: potency means the concentration at half of the fitted maximal effect.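 On activation: EPAC1 catalysed release of BODIPY-GDP from Rap1B seen as fluorescence loss; 100% = effect of cAMP agonist control.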
Test [3] has as its target Rap guanine nucleotide exchange factor 4 (Homo sapiens) (UniProt Q8WZA2). The test is described as follows: Confirmatory qHTS for agonist of cAMP-regulated guanine nucleotide exchange factor 4 (EPAC2) (AID 1645884).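 Further: nucleotide exchange releases bodipy-GDP from Rap1 and this lowers its fluorescence; nearly all actives have a fitted effect of over 65% in size.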 Further: potency means the concentration at half of the fitted maximal effect. On activation: on the % scale 0 is the no-effect control and ±100 the full control effect.
Test [4] shares this target. The test is described as follows: Confirmatory qHTS for antagonist of cAMP-regulated guanine nucleotide exchange factor 4 (EPAC2) (AID 1645885). Further: nearly all actives have a fitted effect of over 25% in size. Further: potency means the concentration at half of the fitted maximal effect. On activity change, negative = inhibition: on the % scale 0 is the no-effect control and ±100 the full control effect.
The target in test [5] is Rap guanine nucleotide exchange factor 3 (Homo sapiens) (UniProt O95398). Description: Counterscreen qHTS for antagonist of cAMP-regulated guanine nucleotide exchange factor 3 (EPAC1) (AID 1645888). Further: % of control where 0% means no effect. The gist of the method:
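Measured: fluorescence of BODIPY-GDP bound to Rap1B, which falls as exchange proceeds. Conditions include 50 uM competing GDP, 5 and 30 min reads, and a later cAMP challenge for antagonist detection.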

Records with an inconclusive call do not appear. Unmarked numbers belong to inactive results. Calls of active or inactive are those of the source. The call rests on the fitted dose curve; in most records, active means well fitted curve in the direction sought with a large enough effect; inconclusive means small, poorly fitted or top-dose-only effect, or another doubt; inactive means no such curve, though single readings can be large; an effect the other way counts as inactive or inconclusive.

Rap guanine nucleotide exchange factor 3 (Homo sapiens), sequence (O95398 whole entry, looked up): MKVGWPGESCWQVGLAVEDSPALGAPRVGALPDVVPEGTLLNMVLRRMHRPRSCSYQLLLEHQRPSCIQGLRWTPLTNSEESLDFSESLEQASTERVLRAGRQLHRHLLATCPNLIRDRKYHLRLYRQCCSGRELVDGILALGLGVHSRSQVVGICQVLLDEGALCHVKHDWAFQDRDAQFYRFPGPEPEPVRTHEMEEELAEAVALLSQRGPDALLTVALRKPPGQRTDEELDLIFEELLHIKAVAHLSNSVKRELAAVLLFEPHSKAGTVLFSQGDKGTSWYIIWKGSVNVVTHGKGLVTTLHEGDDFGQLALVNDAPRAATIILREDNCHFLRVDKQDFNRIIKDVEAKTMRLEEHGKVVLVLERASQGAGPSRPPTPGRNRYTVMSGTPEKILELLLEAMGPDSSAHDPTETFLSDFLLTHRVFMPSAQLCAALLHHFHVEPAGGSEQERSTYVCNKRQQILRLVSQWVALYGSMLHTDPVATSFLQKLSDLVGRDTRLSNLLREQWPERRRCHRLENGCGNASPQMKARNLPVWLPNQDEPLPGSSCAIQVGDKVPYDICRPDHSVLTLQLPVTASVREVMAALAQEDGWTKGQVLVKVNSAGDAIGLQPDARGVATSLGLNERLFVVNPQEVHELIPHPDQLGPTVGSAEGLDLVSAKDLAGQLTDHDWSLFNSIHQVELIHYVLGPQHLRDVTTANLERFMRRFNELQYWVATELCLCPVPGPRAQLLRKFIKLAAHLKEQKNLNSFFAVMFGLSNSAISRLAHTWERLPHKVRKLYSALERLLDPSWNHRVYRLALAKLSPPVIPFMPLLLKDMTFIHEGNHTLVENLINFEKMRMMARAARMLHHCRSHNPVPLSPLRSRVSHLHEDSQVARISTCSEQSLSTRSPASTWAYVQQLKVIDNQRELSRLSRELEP
Rap guanine nucleotide exchange factor 4 (Homo sapiens), sequence (Q8WZA2 whole entry, looked up): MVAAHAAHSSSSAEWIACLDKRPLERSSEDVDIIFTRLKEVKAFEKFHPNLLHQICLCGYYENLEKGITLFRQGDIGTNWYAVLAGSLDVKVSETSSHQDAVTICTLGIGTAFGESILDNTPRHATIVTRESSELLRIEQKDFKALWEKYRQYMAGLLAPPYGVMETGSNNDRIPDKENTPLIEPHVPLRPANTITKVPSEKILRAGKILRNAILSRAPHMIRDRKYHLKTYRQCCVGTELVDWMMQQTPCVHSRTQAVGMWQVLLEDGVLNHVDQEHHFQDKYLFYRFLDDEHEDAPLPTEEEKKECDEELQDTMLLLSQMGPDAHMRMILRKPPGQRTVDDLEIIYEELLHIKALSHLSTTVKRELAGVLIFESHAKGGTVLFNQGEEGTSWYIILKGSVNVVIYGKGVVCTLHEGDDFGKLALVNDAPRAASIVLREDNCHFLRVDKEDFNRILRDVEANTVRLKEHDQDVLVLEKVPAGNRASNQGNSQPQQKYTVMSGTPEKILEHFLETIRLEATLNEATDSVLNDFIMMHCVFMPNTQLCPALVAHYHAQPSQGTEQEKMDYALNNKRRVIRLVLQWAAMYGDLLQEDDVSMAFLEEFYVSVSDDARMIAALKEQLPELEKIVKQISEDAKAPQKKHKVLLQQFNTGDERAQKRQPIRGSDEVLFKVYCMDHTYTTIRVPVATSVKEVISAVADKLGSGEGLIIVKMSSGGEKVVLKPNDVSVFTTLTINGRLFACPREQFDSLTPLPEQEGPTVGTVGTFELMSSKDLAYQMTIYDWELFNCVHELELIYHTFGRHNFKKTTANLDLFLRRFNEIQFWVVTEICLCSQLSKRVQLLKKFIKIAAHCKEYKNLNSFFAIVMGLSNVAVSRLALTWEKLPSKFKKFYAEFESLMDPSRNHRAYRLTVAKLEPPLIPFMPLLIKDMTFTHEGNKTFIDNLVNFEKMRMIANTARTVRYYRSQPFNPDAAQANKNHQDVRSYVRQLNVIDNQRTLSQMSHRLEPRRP

Consider `CNc1c(-n2cc(C(=O)OC)c(C(=O)OC)c2C(=O)OC)c(=O)n(C)c(=O)n1C`, for which the Potency result in test [1], in test [2], in test [3], in test [4] and in test [5] was “inactive” throughout.

For `CC(=O)N1N=C(N)SC1c1ccc(Cl)c(Cl)c1` (stereo not given), the Potency result in test [1], in test [2] and in test [4] was “inactive” throughout. Further, in test [3], the activation was -0.153% [at 17.1 µM, percent relative to cAMP agonist control]. Besides, the activity change, negative = inhibition in test [5] is -0.904% [at 30.8 µM].

For the compound `COc1ccc(NC(=O)c2c(-c3ccccc3)c(-c3ccccc3)nn(C)c2=O)cc1OC`, the Potency entry in test [1], in test [2], in test [3], in test [4] and in test [5] was “inactive” each time.

For `COc1cc(NS(=O)(=O)c2ccc(NC(=O)/C(=C/c3ccccc3Cl)NC(=O)c3ccccc3)cc2)nc(OC)n1`, the Potency in test [1] is 84.9 µM (active). The Potency result in test [2], in test [3], in test [4] and in test [5] was “inactive” in each case.

In the case of `O=C(COC(=O)c1nc(Cl)ccc1Cl)c1ccccc1Cl`, the Potency result in test [1], in test [2], in test [3], in test [4] and in test [5] was “inactive” each time.

On to `CCOCCCn1c(SCC(=O)Nc2cccc(OC)c2)nc2ccccc2c1=O`, for which the Potency entry in test [1], in test [2], in test [3], in test [4] and in test [5] was “inactive” throughout.

With `COc1ccc(C(=O)c2ccc(OC)c(OC)c2OC)cc1`, the Potency result in test [1], in test [2], in test [3] and in test [5] was “inactive” each time. In test [4], the Potency is 7.57 µM (active).

For the compound `COc1ccc(CNC(=O)C(=O)Nc2ccc(OC)cc2OC)cc1`, the Potency result in test [1], in test [2], in test [3], in test [4] and in test [5] was “inactive” throughout.

As to `C#CC(c1ccccc1)(c1ccccc1)n1ccnc1`, the Potency entry in test [1], in test [2], in test [3], in test [4] and in test [5] was “inactive” throughout.

Consider `CCOc1ccc(C2=CC(c3cccc(Br)c3)n3c(nc4ccccc43)N2)cc1Cl` (stereo not given), for which the Potency entry in test [1], in test [2], in test [3], in test [4] and in test [5] was “inactive” throughout.

For the compound `CCCN1C(=O)c2ccccc2NC1c1ccc(OC)cc1OC` (stereo not given), the Potency result in test [1], in test [2], in test [3], in test [4] and in test [5] was “inactive” throughout.

On to `O=C(CCCC(=O)Nc1cccnc1)Nc1cccnc1`, for which the Potency entry in test [1], in test [2], in test [3], in test [4] and in test [5] was “inactive” throughout.

For the compound `CC1CCN(c2ccc3c(c2)S(=O)(=O)c2ccccc2C3=O)CC1`, the Potency result in test [1], in test [4] and in test [5] was “inactive” in each case. For the same compound, the Potency in test [2] is 112 µM (active); in test [3] it was 100 µM (active).

As for `Cc1ccc2nc3sc(C(=O)NCc4ccco4)c(N)c3cc2c1`, the Potency entry in test [1], in test [2] and in test [4] was “inactive” in each case. Also, the activation in test [3] is 2.22% [at 17.1 µM, percent relative to cAMP agonist control]. Further, the activity change, negative = inhibition in test [5] was 3.21% [at 30.8 µM].

In the case of `O=C(Nc1ccccc1C(F)(F)F)N1CCC(CN2CCc3ccccc3C2)CC1`, the Potency entry in test [1], in test [2], in test [3], in test [4] and in test [5] was “inactive” in each case.

For the compound `CCOc1ccc(CN2C(=O)c3ccccc3Sc3ccc(C(=O)NCc4ccc5c(c4)OCO5)cc32)cc1`, the Potency result in test [1], in test [2], in test [3] and in test [5] was “inactive” in each case. Besides, the outcome in test [4] is “inactive [at 12.7 µM]”.

Consider `CC(C)Cc1csc(NC(=O)c2ccc(Cl)cc2)c1C(=O)O`, for which the Potency entry in test [1], in test [2] and in test [4] was “inactive” in each case. In test [3], the activation was 0% [at 17.1 µM, percent relative to cAMP agonist control]. In test [5], the activity change, negative = inhibition is -11.2% [at 30.8 µM].

Turning to `Cc1cccc(NC(=O)Cn2c(O)c(N=NC(=O)c3ccncc3)c3ccccc32)c1`, the Potency entry in test [1], in test [2], in test [3], in test [4] and in test [5] was “inactive” each time.

`O=C1NC(=O)C(c2ccccc2)(c2ccccc2)N1S(=O)(=O)c1ccccc1`: the Potency result in test [1], in test [2], in test [3], in test [4] and in test [5] was “inactive” throughout.

On to `CN(C(=O)c1cc(-c2ccccc2)on1)C1CCCCC1`, for which the Potency result in test [1], in test [2] and in test [4] was “inactive” in each case. The activation in test [3] is 6.82% [at 17.1 µM, percent relative to cAMP agonist control]. In addition, in test [5], the activity change, negative = inhibition is 29.1% [at 30.8 µM].

On to `COc1cc2c(cc1OC)-c1cc(NCc3ccccn3)nc(=O)n1CC2`, for which, in test [1], the Potency was 37.9 µM (active). Further, the Potency result in test [2], in test [3], in test [4] and in test [5] was “inactive” each time.

With `CCSc1nc2ccccc2c(=O)n1C1CCOC(C)(C)C1` (stereo not given), the Potency entry in test [1], in test [2], in test [3], in test [4] and in test [5] was “inactive” throughout.

Regarding `CC1CC(C)CN(C(=O)COC(=O)CNC(=O)C23CC4CC(CC(C4)C2)C3)C1` (stereo not given), the Potency result in test [1], in test [2], in test [3], in test [4] and in test [5] was “inactive” throughout.

Turning to `COc1cnc(-c2ccccn2)nc1Oc1cccc(Cl)c1`, the Potency result in test [1], in test [2], in test [3] and in test [5] was “inactive” throughout. Also, in test [4], the Potency was 10.7 µM (active).

On to `Cc1ccc(C)c(-c2ccc(=O)n(Cc3cccc(Br)c3)n2)c1`, for which the Potency entry in test [1], in test [2], in test [3] and in test [5] was “inactive” throughout. For the same compound, the Potency in test [4] is 19 µM (active).

Take `CCOc1cc(/C=C2\SC(=S)N(NS(=O)(=O)c3ccccc3)C2=O)ccc1O`: the Potency in test [1] was 33.8 µM (active); in test [4], 42.6 µM (active). Besides, the Potency result in test [2], in test [3] and in test [5] was “inactive” throughout.
